In the library only some 12% were active in any assay of this set; here they are far more common.
Shiga toxin inh: Shiga toxin inhibition | Vero cells, Shiga toxin protein synthesis inhibition reporter | AID 2315 | hit rate 9.2% among 290,000 | inhibition, % at 38.7 µM; in the data active means inhibition mostly above about 28%, no sharp cut-off; inactive means mostly below about 43%; further: 0% is about no effect
SARS PLpro yeast: inhibitors of SARS-CoV papain-like protease in yeast | S. cerevisiae expressing SARS-CoV PLpro, growth rescue | hit rate 0.19% among 330,000 | Potency, µM (titrated, usually from 32.9 µM), without a hit: at the top dose activity, positive = growth rescue, hits mostly activators; further: potency means the concentration at half of the fitted maximal effect; 0% is about no effect; nearly all actives have a fitted effect of over 55% in size
Cycloheximide cs: counter-screen hit for Shiga toxin inhibitors, cycloheximide. AID 2314. max response, %. cell reporter, cycloheximide protein synthesis inhibition counterscreen. hit rate 12% among 300,000; in the data active means max response mostly above about 13%, no sharp cut-off; inactive means mostly below about 14%; further: read at 38.3 µM for the half of the compounds with a filed dose; 0% is about no effect
NS1 function inh: influenza NS1 inhibition | Potency, µM (series often up to 46.1 µM), for the others: top-dose activity, positive = more growth | hit rate 0.4% among 270,000; further: potency means the concentration at half of the fitted maximal effect; actives are rising curves; nearly all actives have a fitted effect of over 50% in size
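In this qHTS, NS1 from influenza A is expressed in budding yeast, where it slows growth. Cells are switched from glucose to 2% galactose medium (pH 6.0, -URA), treated with compound, and growth recovery is read at OD600.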
Starred values were filed as active, the others as inactive; ? = inconclusive; / = no result shown; + = active, no number. Unless noted, the call rests on the fitted dose curve.

SMILES | Shiga toxin inh | SARS PLpro yeast | Cycloheximide cs | NS1 function inh
CCc1ccccc1NC(=O)CN1CCN(C(=O)CCC(=O)N2CCC(c3ccccc3)=N2)CC1 | / | -7% | / | /
Nc1cccc2c1C(=O)N(C(=O)c1ccco1)C2=O | 2 | 0% | -3 | 1%
S=C(NCCc1ccccc1)N/N=C/c1ccccc1Cl | -10 | 24% | 11* | -23%
O=[N+]([O-])c1cccc(-c2ccc(C(=S)N3CCN(c4ccccc4)CC3)o2)c1 | -3 | 0% | 2 | 11%
CC1CCC2(CC1)NC(=O)N(CC(=O)Nc1cccc(C#N)c1)C2=O (stereo not given) | / | 3% | / | /
CCCc1nc(Cl)c(C#N)c2c1CCCC2 | -9 | 12% | -1 | 5%
CCc1ccc(OCC(=O)NCc2ccco2)c(Br)c1 | 106* | -9% | 40* | -49%
COC(=O)c1c(-c2c(Cl)cccc2Cl)noc1NC(=O)NN1CCCCC1 | -8 | 0% | -2 | 4%
COc1cc(CNCc2ccccn2)ccc1OCc1c(Cl)cccc1Cl | 9 | -1% | 1 | -46%
COc1cccc(C2(C)NC(=O)N(CC(=O)Nc3ccc(N4CCOCC4)cc3)C2=O)c1 (stereo not given) | / | 5% | / | /
N=C1C(c2nc3ccccc3s2)=C(O)CN1CCCO | -12 | 5% | 14 | -9%
C=CCOc1c(Br)cc(/C=N/Nc2ccc(C(=O)O)cc2)cc1OCC | + | -8% | 79* | 12%
O=C(CI)Nc1cccc2cccnc12 | -13 | / | -5 | /
COc1ccccc1C(=O)NC(=S)Nc1ccc(NC(=O)c2ccco2)cc1 | 23 | -3% | 8 | 3%
CC(C)c1nc2cc(C(=O)N(C)Cc3ccc(F)cc3)ccc2o1 | 80* | -1% | 43* | -20%
COc1ccc(C(=O)NC(=S)SCC(=O)O)cc1 | 26* | 0% | 15* | -8%
Cc1ccc(C(=O)C(C(=O)/C=C/c2ccccc2)=C2SCCCS2)cc1 | 40 | -4% | 20* | ?
CCOc1ccc(-c2cnc3ccccc3n2)cc1 | 96* | -1% | 40* | -35%
C/C(CCc1ccccc1)=N\NC(=O)c1ccccc1 | 90* | -4% | 30* | -8%
COc1cccc(NC(=O)Nc2ccc3c(c2)nc(C)n3C)c1 | 58* | -1% | 26* | 2%
c1ccc(C2Oc3ccccc3C3CC(c4cccs4)=NN32)cc1 (stereo not given) | 105* | / | 56* | -41%
NC(=Nc1ccc(Br)cc1)c1ccccc1 | 76* | 7% | 20* | -5%
O=C(O)CCNc1ncnc2nc[nH]c12 | / | / | / | 4%
N#C/C(=C\NC(=S)c1ccncc1)c1nc2ccccc2s1 | / | / | / | 0%
Nc1ccc2oc3ccccc3c2c1 | 4 | 2% | 14 | 5%
SMILES | Shiga toxin inh | SARS PLpro yeast | Cycloheximide cs | NS1 function inh
CCOc1ccc(OCc2ccc(C(=O)N3CCCCC3)o2)cc1 | 40* | 1% | 23* | -43%
O=C(NCC1CCCO1)c1cc2cc(Cl)ccc2[nH]1 (stereo not given) | 43* | -13% | 33* | 3%
CCCOC(=O)c1ccc(NC(=O)c2ccccc2[N+](=O)[O-])cc1 | 91* | -1% | 38* | -1%
COc1ccc(-c2nnc(SCC(=O)N/N=C/c3ccccc3C(=O)O)n2-c2ccc(Cl)cc2)cc1 | 2 | 0% | 11 | ?
O=C(CN1CCN(C(=O)CNC(=O)c2ccc3c(c2)OCO3)CC1)Nc1cccc(F)c1 | / | 7% | / | /
CN1CCN(CCCNC(=O)c2ccc(NC(=O)C3=CSCCO3)cc2)CC1 | 13 | -1% | 2 | -9%
CCN(CC(=O)Nc1c(F)cccc1F)C(=O)C(C)SCc1nc2sc(C)c(C)c2c(=O)[nH]1 (stereo not given) | 7 | 0% | 1 | 21%
Cc1ncsc1CCC(=O)N1CCCC(C(=O)c2ccc3c(c2)OCO3)C1 (stereo not given) | 33 | -1% | 23* | -2%
Cc1ccc(-c2cc(C(=O)N/N=C/c3ccc([N+](=O)[O-])o3)c3ccccc3n2)o1 | 80* | -7% | 32* | -5%
CCOC(=O)C1C(=O)N(O)CC1c1cccc(Oc2ccccc2)c1 (stereo not given) | -2 | 3% | 11 | /
Cc1ccccc1NCCC(=O)Nc1ccc(F)cc1 | 38 | 2% | 16* | -2%
CC1CC(C)CN(CC(=O)Nc2cc(S(=O)(=O)N3CCOCC3)ccc2N2CCCC2)C1 (stereo not given) | / | 5% | / | /
CCCN1CCc2c(sc3nc(SC)n(-c4ccccc4)c(=O)c23)C1 | -7 | 1% | -3 | -3%
Cc1cc(C)cc(NC(=O)c2cc(S(=O)(=O)NCc3ccco3)ccc2F)c1 | 46 | 1% | 15* | -33%
O=C1CCCCCN1Cc1nnc(SCc2nc3ccccc3s2)n1-c1ccccn1 | 92* | 1% | 74* | -1%
CO/N=C\CC(=O)Nc1ccc(Cl)cc1Cl | 46 | 0% | 21* | -2%
CN(C(=O)c1cccnc1)c1nnc(-c2cccnc2)s1 | 16 | 2% | 7 | -1%
CC(=O)Nc1ccc(NC(=O)c2c(C)nc3ccccn23)cc1 | 32 | -3% | 4 | 4%
Cc1nc(-c2ccccc2)sc1C1(C)CC(c2ccc(C#N)cc2)=NO1 (stereo not given) | -4 | 0% | -2 | -5%
N#Cc1c(NC(=O)C2CC=CCC2C(=O)O)sc2c1CCCCCC2 (stereo not given) | 11 | -5% | -6 | 27%
C/C(=N\OC(=O)c1ccc(Cl)c(Cl)c1)c1sc(C)nc1C | -7 | -3% | -3 | -2%
CC(C)Oc1ccc(C(=O)NC(=S)N2CCOCC2)cc1 | 45* | 26% | 32* | -11%
Cc1ccc(C)c(C(=O)OCC(=O)Nc2ccc(N3CCOCC3)cc2)c1 | -13 | -2% | 0 | -5%
Oc1ccc(Cl)cc1C1C=C(c2ccc3c(c2)OCO3)NC(c2cc(Br)ccc2F)N1 (stereo not given) | 83* | / | 31* | /
O=C(OCC#CCSc1nnc(-c2cccc3ccccc23)o1)c1ccco1 | 6 | -4% | 13 | 16%
SMILES | Shiga toxin inh | SARS PLpro yeast | Cycloheximide cs | NS1 function inh
CS(=O)(=O)N1N=C(c2ccco2)CC1c1cccc([N+](=O)[O-])c1 (stereo not given) | 12 | 1% | -2 | 4%
COc1cc(NC(=O)c2cnn3c(C)cc(C)nc23)c(OC)cc1Cl | -3 | -2% | -2 | 0%
CCCn1c(=O)c(C(=O)N/N=C/c2ccccc2F)c(O)c2ccccc21 | 30 | 1% | 13* | -9%
COc1ccc(-c2csc(NC(=O)CSc3nc(SC)ns3)n2)cc1 | 57* | -27% | 39* | 8%
CC(=O)C(c1ccccc1)C(c1ccccc1)C(C)[N+](=O)[O-] (stereo not given) | -7 | 2% | -1 | 1%
CC(=O)Nc1ccc(S(=O)(=O)N2CCN=C2c2ccccc2)cc1 | -17 | 2% | 0 | -25%
CC(C)(C)C(=O)NC(=S)Nc1ccccc1F | 40 | ? | 26* | -2%
O=C(CSc1nnc(CCCN2C(=O)c3cccc4cccc(c34)C2=O)n1-c1ccccc1)NCCCN1CCOCC1 | 8 | 27% | -5 | -10%
CC(Sc1nnc(Cc2cccs2)n1C)C(=O)Nc1ccc(C(N)=O)cc1 (stereo not given) | / | 1% | / | /
Clc1cccc2sc(N3CCOCC3)nc12 | / | / | / | 4%
CSc1ncccc1C(=O)Nc1nc2ccc(Oc3ccccc3)cc2s1 | 56* | 0% | 15* | ?
O=C(CCc1nnc(CCc2c[nH]c3ccccc23)o1)NC1CCC1 | 180* | 0% | 53* | -4%

Source: PubChem BioAssay
